The campaign covered roughly 5,500 compounds. About 2,000 (36%) were called active. Not shown: some 18% with an inconclusive outcome. No stated cut-off is given here; in the data, active means normalized growth mostly below about 0.91 (no sharp cut-off); inconclusive means no clear call, values can overlap the other calls; inactive means mostly above about 0.92. The list shows a part of the results.
Assay: chemical genetic growth profiling, strain panel (AID 1159580);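 further: tested at 20 µM; growth read once vehicle control cultures reached saturation at 30 °C; 1 = growth at the plate median or of vehicle wells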
Conditions: growth OD
[1] = S. cerevisiae deletion strains, locus YAL013W, strain DEP1, stronger effect = lower value
[2] = S. cerevisiae deletion strains, locus YBR229C, strain ROT2, stronger effect = lower value
[3] = S. cerevisiae deletion strains, locus YCL061C, strain MRC1, stronger effect = lower value
[4] = S. cerevisiae deletion strains, locus YDL101C, strain DUN1, stronger effect = lower value
[5] = S. cerevisiae deletion strains, locus YDR150W, strain NUM1, stronger effect = lower value
[6] = S. cerevisiae deletion strains, locus YEL061C, strain CIN8, stronger effect = lower value
[7] = S. cerevisiae deletion strains, locus YGR078C, strain PAC10, stronger effect = lower value
[8] = S. cerevisiae deletion strains, locus YHR030C, strain SLT2, stronger effect = lower value
[9] = S. cerevisiae deletion strains, locus YHR087W, strain rtc3, stronger effect = lower value
[10] = S. cerevisiae deletion strains, locus YJR043C, strain POL32, stronger effect = lower value
[11] = S. cerevisiae deletion strains, locus YJR075W, strain HOC1, stronger effect = lower value
[12] = S. cerevisiae deletion strains, locus YLR039C, strain RIC1, stronger effect = lower value
[13] = S. cerevisiae deletion strains, locus YLR058C, strain SHM2 (second series), stronger effect = lower value
[14] = S. cerevisiae deletion strains, locus YLR085C, strain ARP6, stronger effect = lower value
[15] = S. cerevisiae deletion strains, locus YLR262C, strain YPT6, stronger effect = lower value
[16] = S. cerevisiae deletion strains, locus YML094W, strain GIM5, stronger effect = lower value
[17] = S. cerevisiae deletion strains, locus YMR219W, strain ESC1, stronger effect = lower value
[18] = S. cerevisiae deletion strains, locus YMR263W, strain SAP30, stronger effect = lower value
[19] = S. cerevisiae deletion strains, locus YNL153C, strain GIM3, stronger effect = lower value
[20] = S. cerevisiae deletion strains, locus YNL298W, strain CLA4 (second series), stronger effect = lower value
[21] = S. cerevisiae deletion strains, locus YNL322C, strain KRE1, stronger effect = lower value
[22] = S. cerevisiae deletion strains, locus YNR030W, strain Alg12, stronger effect = lower value
[23] = S. cerevisiae deletion strains, locus YPL055C, strain LGE1, stronger effect = lower value
[24] = S. cerevisiae deletion strains, locus YPL241C, strain CIN2, stronger effect = lower value
[25] = S. cerevisiae deletion strains, locus YPR135W, strain CTF4, stronger effect = lower value
[26] = S. cerevisiae deletion strains, locus YDL134C, strain PPH21, stronger effect = lower value
[27] = S. cerevisiae deletion strains, locus YMR307W, strain GAS1, stronger effect = lower value
[28] = S. cerevisiae deletion strains, locus YOL006C, strain TOP1, stronger effect = lower value
[29] = S. cerevisiae strains, strain wild type, stronger effect = lower value

Measured: normalized growth

CCCc1cnc(N2CCCN(C(=S)Nc3cccnc3)CC2)nc1
inactive: [1] 0.998 | [2] 0.997 | [3] 1.01 | [4] 1.06 | [5] 1.03 | [6] 0.959 | [7] 1.02 | [8] 1.05 | [9] 0.992 | [10] 1.03 | [11] 1.03 | [12] 1 | [13] 0.996 | [14] 1.04 | [15] 1.01 | [16] 1.02 | [17] 1.01 | [18] 1.03 | [19] 1.02 | [20] 0.999 | [21] 0.987 | [22] 1.01 | [23] 1.02 | [24] 1.02 | [25] 1.07

O=[N+]([O-])c1ccc(N2CCCN(C(=S)Nc3ccc(Cl)cc3Cl)CC2)nc1
inactive: [1] 0.966 | [2] 0.96 | [3] 0.956 | [4] 0.942 | [26] 0.979 | [5] 0.886 | [6] 0.912 | [7] 0.961 | S. cerevisiae deletion strains, locus YGR229C, strain SMI1, stronger effect = lower value 0.989 | [10] 0.984 | [11] 0.937 | [13] 0.96 | [16] 0.932 | [17] 0.982 | [19] 0.98 | [21] 0.98 | [28] 0.831 | [23] 0.928 | [24] 0.866
active: [8] 0.422 | [9] 0.906 | [12] 0.628 | [14] 0.543 | [15] 0.686 | [27] 0.433 | [20] 0.831 | [22] 0.8 | [25] 0.337

CSC(=NC#N)N1CCN(c2ccc([N+](=O)[O-])cn2)CC1
inactive: [1] 0.997 | [2] 1.01 | [3] 1 | [4] 1.02 | [26] 0.987 | [5] 1.07 | [6] 0.957 | [7] 0.996 | [8] 0.958 | [9] 0.991 | S. cerevisiae deletion strains, locus YJL187C, strain SWE1, stronger effect = lower value 0.993 | [10] 1.01 | [11] 1.01 | [12] 0.986 | [13] 0.989 | [14] 0.933 | [15] 0.978 | [16] 0.966 | [17] 0.996 | [18] 1.01 | [27] 1.1 | [19] 1 | [20] 0.978 | [21] 0.99 | [22] 0.954 | [23] 1.08 | [24] 0.99 | [25] 1.09 | [29] 0.983

COc1ccc2c(c1)CCC(c1ccccc1)=C2c1ccc(OCCN2CCCC2)cc1
inactive: [2] 0.946 | S. cerevisiae deletion strains, locus YDL185W, strain tfp1, stronger effect = lower value 0.972 | S. cerevisiae deletion strains, locus YER155C, strain BEM2, stronger effect = lower value 0.961 | S. cerevisiae deletion strains, locus YGL078C, strain dbp3, stronger effect = lower value 0.973 | [7] 0.852 | S. cerevisiae deletion strains, locus YIL125W, strain kgd1, stronger effect = lower value 0.987 | S. cerevisiae deletion strains, locus YJL134W, strain LCB3, stronger effect = lower value 1.01 | S. cerevisiae deletion strains, locus YKL009W, strain mrt4, stronger effect = lower value 0.925 | S. cerevisiae deletion strains, locus YKL068W, stronger effect = lower value 0.994 | S. cerevisiae deletion strains, locus YKL085W, strain MDH1 (second series), stronger effect = lower value 0.976 | S. cerevisiae deletion strains, locus YKL085W, strain MDH1, stronger effect = lower value 0.976 | [15] 1.16 | S. cerevisiae deletion strains, locus YMR078C, strain ctf18, stronger effect = lower value 0.979 | [27] 0.764 | S. cerevisiae deletion strains, locus YNL250W, strain rad50, stronger effect = lower value 0.953 | S. cerevisiae deletion strains, locus YNL271C, strain bni1, stronger effect = lower value 0.992 | S. cerevisiae deletion strains, locus YNL298W, strain CLA4, stronger effect = lower value 0.957 | S. cerevisiae deletion strains, locus YPR141C, strain kar3, stronger effect = lower value 0.977
active: S. cerevisiae deletion strains, locus YBR021W, strain FUR4, stronger effect = lower value 0.239 | S. cerevisiae deletion strains, locus YCL029C, strain bik1, stronger effect = lower value 0.549 | S. cerevisiae deletion strains, locus YDL035C, strain GPR1, stronger effect = lower value 0.638 | S. cerevisiae deletion strains, locus YDL074C, strain BRE1, stronger effect = lower value 0.511 | [4] 0.329 | [26] 0.407 | S. cerevisiae deletion strains, locus YDL192W, strain arf1, stronger effect = lower value 0.095 | S. cerevisiae deletion strains, locus YDR101C, strain arx1, stronger effect = lower value 0.675 | S. cerevisiae deletion strains, locus YDR162C, strain NBP2, stronger effect = lower value 0.174 | S. cerevisiae deletion strains, locus YDR318W, strain mcm21, stronger effect = lower value 0.382 | S. cerevisiae deletion strains, locus YDR388W, stronger effect = lower value 0.181 | S. cerevisiae deletion strains, locus YDR502C, strain sam2, stronger effect = lower value 0.405 | S. cerevisiae deletion strains, locus YER110C, stronger effect = lower value 0.863 | S. cerevisiae deletion strains, locus YER167W, strain BCK2, stronger effect = lower value 0.85 | S. cerevisiae deletion strains, locus YGL086W, strain mad1, stronger effect = lower value 0.28 | S. cerevisiae deletion strains, locus YGL248W, strain PDE1, stronger effect = lower value 0.465 | S. cerevisiae deletion strains, locus YGR135W, strain pre9, stronger effect = lower value 0.408 | S. cerevisiae deletion strains, locus YGR252W, strain gcn5, stronger effect = lower value 0.251 | S. cerevisiae deletion strains, locus YHR079C, strain IRE1 (second series), stronger effect = lower value 0.617 | S. cerevisiae deletion strains, locus YHR094C, strain hxt1, stronger effect = lower value 0.714 | S. cerevisiae deletion strains, locus YHR129C, strain ARP1, stronger effect = lower value 0.674 | S. cerevisiae deletion strains, locus YHR200W, strain rpn10, stronger effect = lower value 0.706 | S. cerevisiae deletion strains, locus YIL066C, strain RNR3, stronger effect = lower value 0.553 | S. cerevisiae deletion strains, locus YIL073C, strain SPO22, stronger effect = lower value 0.3 | S. cerevisiae deletion strains, locus YIR030C, strain dcg1, stronger effect = lower value 0.513 | S. cerevisiae deletion strains, locus YJL095W, strain BCK1, stronger effect = lower value 0.138 | S. cerevisiae deletion strains, locus YJL168C, strain set2, stronger effect = lower value 0.409 | S. cerevisiae deletion strains, locus YJL187C, strain SWE1 (second series), stronger effect = lower value 0.367 | [11] 0.593 | S. cerevisiae deletion strains, locus YKL190W, strain CNB1, stronger effect = lower value 0.524 | S. cerevisiae deletion strains, locus YKR001C, strain vps1, stronger effect = lower value 0.0705 | [12] 1.37 [resistant] | S. cerevisiae deletion strains, locus YLR058C, strain SHM2, stronger effect = lower value 0.446 | S. cerevisiae deletion strains, locus YLR102C, strain apc9, stronger effect = lower value 0.683 | S. cerevisiae deletion strains, locus YLR268W, strain sec22, stronger effect = lower value 0.415 | S. cerevisiae deletion strains, locus YLR342W, strain FKS1 (second series), stronger effect = lower value 0.348 | S. cerevisiae deletion strains, locus YLR371W, strain rom2, stronger effect = lower value 0.355 | S. cerevisiae deletion strains, locus YLR418C, strain cdc73, stronger effect = lower value 0.295 | S. cerevisiae deletion strains, locus YML016C, strain PPZ1, stronger effect = lower value 0.491 | S. cerevisiae deletion strains, locus YML032C, strain rad52, stronger effect = lower value 0.492 | S. cerevisiae deletion strains, locus YML124C, strain tub3, stronger effect = lower value 0.672 | S. cerevisiae deletion strains, locus YMR223W, strain ubp8, stronger effect = lower value 0.478 | S. cerevisiae deletion strains, locus YNL067W, strain RPL9B, stronger effect = lower value 0.825 | S. cerevisiae deletion strains, locus YNL233W, strain BNI4, stronger effect = lower value 0.423 | S. cerevisiae deletion strains, locus YNL307C, strain MCK1, stronger effect = lower value 0.258 | [21] 0.796 | S. cerevisiae deletion strains, locus YNR052C, strain pop2, stronger effect = lower value 0.136 | [28] 0.323 | S. cerevisiae deletion strains, locus YOL012C, strain htz1 0.17 | S. cerevisiae deletion strains, locus YOL147C, strain pex11, stronger effect = lower value 0.445 | S. cerevisiae deletion strains, locus YOR061W, strain CKA2, stronger effect = lower value 0.206 | S. cerevisiae deletion strains, locus YOR069W, strain VPS5, stronger effect = lower value 0.859 | S. cerevisiae deletion strains, locus YOR136W, strain idh2, stronger effect = lower value 0.734 | S. cerevisiae deletion strains, locus YOR144C, strain elg1, stronger effect = lower value 0.813 | S. cerevisiae deletion strains, locus YOR184W, strain ser1, stronger effect = lower value 0.522 | S. cerevisiae deletion strains, locus YOR316C, strain cot1, stronger effect = lower value 0.794 | S. cerevisiae deletion strains, locus YPR119W, strain clb2, stronger effect = lower value 0.774 | S. cerevisiae deletion strains, locus YPR163C, strain tif3, stronger effect = lower value 0.0746 | S. cerevisiae deletion strains, locus YPR167C, strain met16, stronger effect = lower value 0.633 | S. cerevisiae deletion strains, strain wtn01, stronger effect = lower value 0.274 | [29] 0.358
